Compounds without any hit were thinned out: in the full panel of roughly 83,000, 20% have a hit.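 Step 1: grow cells in 96-well plates. Step 2: add test compound at a single concentration. Step 3: incubate 48 h. Step 4: record percent growth.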 Unmarked numbers belong to inactive results. Active and inactive are the calls of the source. How the source made its calls: active means growth percent below 10; inactive means the rest.
Columns and labels:
Assay in all cases: NCI-60 one-dose screen, 48 h (100 = growth as untreated, 0 = no growth, -100 = all killed)
Conditions in all cases: 10 µM unless noted
[1] = test system: HCT-15 colon
[2] = test system: HT29 colon
[3] = test system: SNB-75 CNS
[4] = test system: SNB-19 CNS
[5] = test system: U251 CNS
[6] = test system: PC-3 prostate
[7] = test system: SK-MEL-5 melanoma
[8] = test system: UACC-62 melanoma
[9] = test system: LOX IMVI melanoma
[10] = test system: SK-MEL-28 melanoma

SMILES | growth [1] | growth [2] | growth [3] | growth [4] | growth [5] | growth [6] | growth [7] | growth [8] | growth [9] | growth [10]
CC1=C(C(=O)/C=C/c2c[nH]c3ccccc23)C(c2ccccc2)NC(=S)N1 (stereo not given) | 101% | 106% | 65.5% | 91.7% | 101% | 95.1% | 98.3% | 83.6% | 94.3% | 104%
COc1cccc(/C=N/NC(=O)c2cnn3c2NC(c2ccccc2)C3)c1Oc1ccccc1 (stereo not given) | 49.8% | 41.5% | 60.8% | 75.4% | 83.9% | 72.3% | 73% | 62.3% | 84.5% | 79.1%
NC1=NN=C(N)C1=Cc1cc2ccccc2n2nnnc12 | 104% | 104% | 94.3% | 95.8% | 89% | 86.6% | 101% | 93.2% | 85.1% | 116%
COc1ccc(NC(N)=NCCCOc2ccc(F)cc2)cc1 | 92.2% | 36.6% | 81.9% | 81.5% | 85.7% | 66.8% | 28% | 87.8% | 89.8% | 88.5%
O=S(=O)(NCCNc1nccc(-c2c(-c3cccc(O)c3)nc3occn23)n1)c1ccc(C(F)(F)F)cc1 | 108% | 72.9% | 92.5% | 115% | 104% | 99.7% | 55.7% | 26.7% | 75.1% | 58.3%
O=C(CCN1CCCC1)Nc1ccc2c(NCCc3ccccc3)c3ccccc3nc2c1 | 12% | 4.99% (active) | -70.8% (active) | -17.9% (active) | -24% (active) | -36% (active) | 11.2% | -55.1% (active) | -68% (active) | -17.4% (active)
COc1ccc(C(=O)c2cc(OC)c(OC)c(OC)c2)cc1O | 3.56% (active) | 14.7% | -0.83% (active) | 28.5% | 20.5% | 20.4% | -59.7% (active) | 45.2% | 15.4% | 57.6%
CC(=O)CCC(=O)OCc1cc(=O)c(O)co1 | 98.2% | 101% | 104% | 104% | 107% | 98.7% | 105% | 103% | 94.6% | 98.1%
COc1cc2c(=O)n(CCCN(C)C)c3c4cc5c(cc4ccc3c2cc1OC)OCO5 | 52.1% | 30.5% | 90.2% | 52.6% | 55.8% | 50.8% | 71% | 59.4% | 36.3% | 87.2%
CCCCCCCCCCCCCCCC[N+]1(C)CCN(SN2CC[N+](C)(CCCCCCCCCCCCCCCC)CC2)CC1 | 54.2% | 19.7% | 50.3% | 29.3% | 23.2% | 33% | 95.4% | 72.8% | 34.1% | 98.4%
O=C1Nc2cc(-c3ccc(NS(=O)(=O)c4ccccc4)cc3)ccc2/C1=C/c1ccc[nH]1 | 62.9% | 84.2% | 98.5% | 98.1% | 97.9% | 82.5% | 91.2% | 89.3% | 69.3% | 108%
O=Cc1ccc(-c2cn3ccnc3c(-c3ccc4ncn(Cc5ccccc5)c4c3)n2)cc1 | 50.9% | 82.5% | 78.6% | 85.6% | 68% | 81% | 43.5% | 62.9% | 53.1% | 92.5%
Cc1ccc(C(=O)/C(=C\c2ccc([N+](=O)[O-])cc2)S(=O)Cc2ccc(Cl)cc2)cc1 (stereo not given) | 10.8% | -51.1% (active) | 75.5% | 46.8% | 9.49% (active) | 6.38% (active) | 78.5% | 5.87% (active) | -26.5% (active) | 46.6%
COc1cc2c(-c3cc4c(cc3CNCCc3ccc5c(c3)OCO5)OCO4)cccc2c(OC)c1O | 59.4% | 92% | 44.9% | 87.4% | 75.1% | 60.9% | 78.8% | 79.1% | 72.8% | 97.6%
CNC(=O)c1cc(Cn2nc(C)c(NC(=O)Nc3ccc(Cl)c(C(F)(F)F)c3)c2C)ccn1 | 98% | 92.4% | 68% | 103% | 86.7% | 79.4% | 91.8% | 93.7% | 98% | 107%
CCN(CC)c1ccc(C(=O)c2ccccc2)cc1 | 105% | 95% | 93.5% | 97.7% | 87.2% | 97.9% | 96.9% | 96% | 100% | 104%
O=c1ccc(-c2nc(N3CCOCC3)c3ccccc3n2)c[nH]1 | 99.1% | 101% | 81.1% | 98.7% | 99.1% | 93.5% | 88.3% | 55.5% | 98.3% | 97.6%
COc1cc2oc(-c3cccc(C(=O)Nc4ccc(Br)cc4)c3)cc(=O)c2c(OC)c1OC | 40.2% | 39.5% | 81.7% | 80.9% | 65.7% | 53.1% | 56.3% | 63.7% | -20.9% (active) | 35.7%
NC(=O)CSSCC(N)=O | 102% | 105% | 95.2% | 101% | 93.4% | 92.1% | 98.4% | 95.8% | 100% | 109%
O=C(/C(=C\c1ccc([N+](=O)[O-])cc1)S(=O)Cc1ccc(Cl)cc1)c1ccc(Cl)cc1 (stereo not given) | 34.8% | 16.5% | 93% | 71.6% | 53.6% | 66.9% | 90.7% | 69.2% | 40.5% | 86.8%
COc1ccc(Cc2cnc(NC(=O)c3ccc4c(c3)OCCO4)s2)cc1 | 7.26% (active) | 2.59% (active) | 17.9% | 37.7% | 12.3% | 23.4% | -39.3% (active) | 48.1% | 29.3% | 68.6%
